# Laboratory results published in PubChem BioAssay.
# Results filed as inconclusive are left out. Calls of active or inactive are those of the source.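 Rule for the calls, unless noted: active = efflux inhibition above 0.42, the validation set average plus 4 SD; inconclusive = no clear call, values can overlap the other calls; inactive = the rest.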
# Experiments:
# [1] = yeast TOR pathway RPL19A-GFP modulators, primary screen, cell-based, S. cerevisiae, multiplex flow cytometry (AID 1862; in the data active = percent of DMSO control GFP below about 86%;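 note: lower values mimic rapamycin by blocking the RPL19A rise seen in DMSO cells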); settings: S. cerevisiae RPL19A-GFP strain, flow cytometry fluorescence, 3 h; at 10 µM; stronger effect = lower value
# [2] = modulators of MEP2-GFP levels in yeast, primary screen, S. cerevisiae, multiplex flow cytometry (AID 1867;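 active = GFP response, as percent of the DMSO control, above the screen-wide mean plus 3 SD, about 139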;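 note: median GFP channel fluorescence of barcode-gated MEP2-GFP cells measured by flow cytometry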); settings: S. cerevisiae MEP2-GFP strain, 3 h, at 10 µM, stronger effect = higher value, 100% means same as DMSO wells
# [3] = modulators of CIT2-GFP expression in yeast, primary screen, S. cerevisiae, GFP fusion, multiplex flow cytometry (AID 1870;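 active = percent response above a set limit, the screen-wide mean plus 3 SD, cut at about 130% in these data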;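 note: barcoded CIT2-GFP strain pooled with four other GFP strains with rapamycin as positive control; median GFP fluorescence per well over plate mean of DMSO wells so 100% = DMSO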); settings: 3 h, at 10 µM, stronger effect = higher value
# [4] = modulators of LAP4-GFP expression in yeast, primary screen, S. cerevisiae, multiplex flow cytometry (AID 1873;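 active = GFP signal, as percent of the solvent control, above the screen mean plus 3 SD, about 149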); settings: 3 h, at 10 µM, stronger effect = higher value
# [5] = modulators of AGP1-GFP expression in yeast TOR pathway, primary screen, cell-based, multiplex flow cytometry, S. cerevisiae (AID 1887;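 active = GFP signal above the screen-wide mean plus 3 SD, that is over about 124.5% of the solvent control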;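 note: AGP1-GFP fusion strain of S. cerevisiae within a five-strain barcoded multiplex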); settings: 3 h, at 10 µM, stronger effect = higher value
# [6] = inhibitors of CD8+ T cell-vesicle binding, pilot screen, LFA-1/ICAM-1 modulator project, MLPCN validation set, flow cytometry (AID 2523;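 active = response below a set limit, under 55% cells CD8-positive and vesicle-bound, and CD8 cells' 90th-percentile brightness under 279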;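 for vesicle binding response: mean PE anti-B7-1 fluorescence of CD8+ cells relative to row control; 100% = QL9-loaded vesicles with DMSO vehicle in the same plate row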); settings: 2C mouse CD8+ T cells, at 7 µM, stronger effect = lower value; double positive events: measured here: CD8+/vesicle+ event percentage
# [7] = target: Integrin beta-1 (Homo sapiens) + Integrin alpha-4 (Homo sapiens) (UniProt P13612+P05556); experiment: inhibition of HUTS-21 binding to VLA-4, pilot screen, VLA-4 allosteric modulator project, U937 cells, HUTS-21 mAb, flow cytometry, validation set (AID 2674;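 active = inhibition above 50%, about 3 SD of the validation set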;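 note: antibody binding induced by the VLA-4 ligand LDV present at three times its Kd; 0% = LDV ligand with antibody and no compound and 100% = antibody without LDV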); settings: HUTS-21 LIBS mAb binding, at 6.7 µM, stronger effect = higher value, binding induced by LDV ligand
# Chain of Integrin beta-1 (Homo sapiens) + Integrin alpha-4 (Homo sapiens) (P05556 whole entry, looked up): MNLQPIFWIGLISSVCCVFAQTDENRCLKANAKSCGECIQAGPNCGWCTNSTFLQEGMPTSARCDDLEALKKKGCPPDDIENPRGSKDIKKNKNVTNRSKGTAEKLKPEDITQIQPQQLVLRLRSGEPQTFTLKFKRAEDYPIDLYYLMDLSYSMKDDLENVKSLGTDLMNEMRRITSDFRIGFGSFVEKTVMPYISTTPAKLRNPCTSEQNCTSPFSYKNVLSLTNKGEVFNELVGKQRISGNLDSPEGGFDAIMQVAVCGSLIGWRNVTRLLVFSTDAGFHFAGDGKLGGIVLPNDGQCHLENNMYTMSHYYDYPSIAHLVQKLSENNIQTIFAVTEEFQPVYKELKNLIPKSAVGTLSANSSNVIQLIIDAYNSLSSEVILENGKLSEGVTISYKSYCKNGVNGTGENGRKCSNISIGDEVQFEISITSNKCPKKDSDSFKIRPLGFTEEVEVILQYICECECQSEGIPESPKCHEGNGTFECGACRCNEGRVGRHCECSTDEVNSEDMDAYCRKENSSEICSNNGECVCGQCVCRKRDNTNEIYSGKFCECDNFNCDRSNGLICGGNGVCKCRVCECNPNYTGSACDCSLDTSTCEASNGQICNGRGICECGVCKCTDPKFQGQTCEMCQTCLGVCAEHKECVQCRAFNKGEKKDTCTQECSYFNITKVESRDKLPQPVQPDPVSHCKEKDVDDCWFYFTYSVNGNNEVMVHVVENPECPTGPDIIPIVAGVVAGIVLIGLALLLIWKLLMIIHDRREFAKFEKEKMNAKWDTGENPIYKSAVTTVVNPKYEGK
# Chain of Integrin beta-1 (Homo sapiens) + Integrin alpha-4 (Homo sapiens) (P13612 whole entry, looked up): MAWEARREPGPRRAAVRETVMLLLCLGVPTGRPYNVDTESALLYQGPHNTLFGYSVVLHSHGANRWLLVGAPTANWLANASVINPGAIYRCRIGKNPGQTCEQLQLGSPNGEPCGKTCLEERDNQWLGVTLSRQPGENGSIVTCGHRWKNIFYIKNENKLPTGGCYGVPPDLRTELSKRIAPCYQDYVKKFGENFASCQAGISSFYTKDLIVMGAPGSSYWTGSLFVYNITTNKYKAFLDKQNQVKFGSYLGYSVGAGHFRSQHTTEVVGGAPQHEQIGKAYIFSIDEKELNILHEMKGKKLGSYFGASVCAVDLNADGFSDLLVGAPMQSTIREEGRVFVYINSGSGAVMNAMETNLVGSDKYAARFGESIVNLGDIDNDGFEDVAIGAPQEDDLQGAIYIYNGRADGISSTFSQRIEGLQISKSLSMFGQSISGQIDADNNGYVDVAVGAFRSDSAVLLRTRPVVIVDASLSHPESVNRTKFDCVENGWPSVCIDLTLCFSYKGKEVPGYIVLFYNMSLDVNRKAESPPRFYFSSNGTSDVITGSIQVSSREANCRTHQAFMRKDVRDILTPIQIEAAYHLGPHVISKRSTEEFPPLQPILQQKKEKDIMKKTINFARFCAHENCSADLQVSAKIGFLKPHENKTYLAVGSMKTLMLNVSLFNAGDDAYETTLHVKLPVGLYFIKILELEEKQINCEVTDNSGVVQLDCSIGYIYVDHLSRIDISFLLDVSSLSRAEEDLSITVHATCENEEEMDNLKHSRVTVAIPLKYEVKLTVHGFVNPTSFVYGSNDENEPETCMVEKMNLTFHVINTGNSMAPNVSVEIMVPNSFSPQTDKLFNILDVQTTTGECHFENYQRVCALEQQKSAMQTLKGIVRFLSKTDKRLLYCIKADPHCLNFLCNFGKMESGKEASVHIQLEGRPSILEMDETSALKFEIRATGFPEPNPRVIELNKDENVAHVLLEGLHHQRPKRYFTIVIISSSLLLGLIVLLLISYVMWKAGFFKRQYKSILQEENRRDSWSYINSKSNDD
# [8] = superoxide lowering in aged yeast cells, pilot screen, validation compound set (AID 2706;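 active = superoxide response below 65% of plate, a cut near 3 SD across the whole screen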;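 note: yeast exposed to compound for one week at 30 degrees C before staining; 100% = mean of all compound wells on the same plate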); settings: S. cerevisiae aging, superoxide DHE fluorescence; at 10 µM; stronger effect = lower value
# [9] = target: Beta-adrenergic receptor kinase 1 (Homo sapiens) (UniProt P25098); experiment: GRK2 binders displacing RNA aptamer, biochemical, validation, human GRK2, bead flow cytometry (AID 488806;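 active = aptamer binding inhibition above 30%, about 3 SD of noise from non-fluorescent compounds; inactive = inhibition at or below 30%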); settings: bead-bound GRK2, FAM-aptamer displacement, at 10 µM, stronger effect = higher value
# Chain of Beta-adrenergic receptor kinase 1 (Homo sapiens) (P25098 whole entry, looked up): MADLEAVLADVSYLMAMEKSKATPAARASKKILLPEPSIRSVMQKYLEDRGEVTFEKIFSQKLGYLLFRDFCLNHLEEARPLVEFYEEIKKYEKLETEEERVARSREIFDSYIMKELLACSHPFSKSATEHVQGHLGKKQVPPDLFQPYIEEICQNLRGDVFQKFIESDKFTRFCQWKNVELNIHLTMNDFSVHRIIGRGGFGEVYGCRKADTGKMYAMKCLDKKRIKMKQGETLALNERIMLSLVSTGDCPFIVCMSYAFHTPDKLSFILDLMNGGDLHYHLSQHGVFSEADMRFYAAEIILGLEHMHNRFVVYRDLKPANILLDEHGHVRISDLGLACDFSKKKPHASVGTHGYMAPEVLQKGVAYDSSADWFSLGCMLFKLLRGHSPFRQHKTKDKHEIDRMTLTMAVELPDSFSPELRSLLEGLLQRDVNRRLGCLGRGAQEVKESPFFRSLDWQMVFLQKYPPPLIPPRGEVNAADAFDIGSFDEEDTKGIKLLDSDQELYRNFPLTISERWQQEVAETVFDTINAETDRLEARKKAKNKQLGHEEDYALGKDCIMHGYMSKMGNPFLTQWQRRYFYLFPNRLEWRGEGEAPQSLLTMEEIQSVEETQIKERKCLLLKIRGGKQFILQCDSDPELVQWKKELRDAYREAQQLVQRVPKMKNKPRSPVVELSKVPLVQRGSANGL
# [10] = target: Beta-2 adrenergic receptor (Homo sapiens) (UniProt P07550); experiment: beta2AR agonists driving receptor internalization, pilot screen, cell-based, FAP fluorogen, flow cytometry, validation set (AID 504459;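 active = percent response above 42, roughly 3 SD of non-fluorescent test compounds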;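 note: agonist-driven loss of surface beta2AR via internalization measured by FAP dye flow cytometry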); settings: Am2.2-beta2AR cells, FAP surface receptor flow cytometry; at 10 µM; stronger effect = higher value
# Chain of Beta-2 adrenergic receptor (Homo sapiens) (P07550 whole entry, looked up): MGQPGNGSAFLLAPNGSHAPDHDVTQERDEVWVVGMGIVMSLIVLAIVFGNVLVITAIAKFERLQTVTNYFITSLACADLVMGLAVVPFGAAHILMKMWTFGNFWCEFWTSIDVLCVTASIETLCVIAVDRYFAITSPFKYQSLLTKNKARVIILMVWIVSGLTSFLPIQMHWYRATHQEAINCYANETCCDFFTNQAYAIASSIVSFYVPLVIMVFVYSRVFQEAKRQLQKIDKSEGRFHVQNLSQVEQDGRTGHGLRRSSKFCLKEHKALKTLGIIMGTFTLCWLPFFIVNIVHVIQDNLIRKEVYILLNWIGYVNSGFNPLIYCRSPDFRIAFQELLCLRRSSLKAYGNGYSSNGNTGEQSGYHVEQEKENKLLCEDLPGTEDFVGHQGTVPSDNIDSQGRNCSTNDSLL
# [11] = target: AP-2 complex subunit beta (Homo sapiens) (UniProt P63010); experiment: inhibitors of arrestin peptide binding to AP2, pilot screen, biochemical, validation set, GST-AP2 beads, flow cytometry (AID 504541;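 active = inhibition above 54%, about 3 SD of non-fluorescent compounds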;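 note: AP2 carries R879A mutation and is captured from E. coli lysate; bead-bound FITC arrestin peptide fluorescence measuring arrestin peptide binding to AP2; 0% = DMSO wells and 100% = excess unlabeled arrestin peptide control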); settings: FITC arrestin peptide, at 10 µM, stronger effect = higher value, AP2 beta2 appendage fragment, R879A mutant
# Chain of AP-2 complex subunit beta (Homo sapiens) (P63010 whole entry, looked up, the tested form may be a part, one chain of several): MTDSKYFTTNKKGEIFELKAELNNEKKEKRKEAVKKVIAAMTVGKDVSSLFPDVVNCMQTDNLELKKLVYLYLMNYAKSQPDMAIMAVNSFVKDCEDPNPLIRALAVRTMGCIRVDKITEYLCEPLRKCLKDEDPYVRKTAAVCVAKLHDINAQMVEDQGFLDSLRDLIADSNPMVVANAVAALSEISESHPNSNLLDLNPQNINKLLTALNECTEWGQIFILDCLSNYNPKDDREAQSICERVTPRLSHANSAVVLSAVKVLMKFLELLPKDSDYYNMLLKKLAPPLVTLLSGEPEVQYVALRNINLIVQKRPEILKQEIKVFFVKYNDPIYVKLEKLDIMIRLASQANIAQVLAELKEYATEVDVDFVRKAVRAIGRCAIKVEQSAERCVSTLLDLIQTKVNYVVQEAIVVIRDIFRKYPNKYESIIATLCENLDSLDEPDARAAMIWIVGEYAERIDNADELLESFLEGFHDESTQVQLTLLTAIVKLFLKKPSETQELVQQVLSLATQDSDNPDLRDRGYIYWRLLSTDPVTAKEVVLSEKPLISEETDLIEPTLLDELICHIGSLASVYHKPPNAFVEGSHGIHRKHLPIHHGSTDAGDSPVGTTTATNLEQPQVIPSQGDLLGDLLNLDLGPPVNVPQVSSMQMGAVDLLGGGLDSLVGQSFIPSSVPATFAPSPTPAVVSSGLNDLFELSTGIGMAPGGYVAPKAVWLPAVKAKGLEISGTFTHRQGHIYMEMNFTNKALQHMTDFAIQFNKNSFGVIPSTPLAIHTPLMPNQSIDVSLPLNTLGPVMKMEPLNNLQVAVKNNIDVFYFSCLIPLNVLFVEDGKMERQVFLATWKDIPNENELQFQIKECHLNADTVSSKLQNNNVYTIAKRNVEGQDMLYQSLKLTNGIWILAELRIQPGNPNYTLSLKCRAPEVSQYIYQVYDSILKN
# [12] = yeast V-ATPase proton transport modulators, S. cerevisiae, pHLuorin, HTS validation (AID 504600; in the data active = response above about 15%;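 note: plate controls were DMSO for no effect and reference compound for full effect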); settings: S. cerevisiae pHLuorin cytosolic pH, at 10 µM, stronger effect = higher value
# [13] = tested on: anti-desmoglein-3 scFv antibody binding to human DSG3; experiment: inhibitors of anti-DSG3 scFv binding to DSG3, pilot screen, biochemical, validation compound set, bead-based, flow cytometry (AID 588368;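 active = binding below the plate cutoff, the plate median minus 3 SD, with a reading above zero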;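 note: signal is the median channel fluorescence of bead-bound GFP antibody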); settings: Protein G beads, DSG3-Fc, scFv-GFP binding, at 10 µM, stronger effect = lower value
# [14] = inhibitors of fungal efflux pumps CDR1, CDR2, MDR1, pilot screen, validation compound set, multiplex, phenotypic (AID 588506);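 note: Nile Red retained in cells so higher fluorescence means more efflux inhibition; 0 = negative control wells and 1 = enniatin B 25 µM full block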; settings: S. cerevisiae pump-expressing triplex, Nile Red efflux flow cytometry; at 10 µM; stronger effect = higher value; the pumps come from Candida albicans
# [15] = target: ATP-binding cassette sub-family B member 6 (Homo sapiens) (UniProt Q9NP58); experiment: ABCB6 transporter inhibitors, pilot screen, K562-ABCB6 cells, flow cytometry, validation set (AID 588550;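 active = inhibition above the screen-wide mean plus 3 SD, about 51%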;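 note: 0% = DMSO wells and 100% = benzethonium chloride 70 µM positive control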); settings: K562-ABCB6 porphyrin accumulation, 1 h, at 10 µM, stronger effect = higher value
# Chain of ATP-binding cassette sub-family B member 6 (Homo sapiens) (Q9NP58 whole entry, looked up): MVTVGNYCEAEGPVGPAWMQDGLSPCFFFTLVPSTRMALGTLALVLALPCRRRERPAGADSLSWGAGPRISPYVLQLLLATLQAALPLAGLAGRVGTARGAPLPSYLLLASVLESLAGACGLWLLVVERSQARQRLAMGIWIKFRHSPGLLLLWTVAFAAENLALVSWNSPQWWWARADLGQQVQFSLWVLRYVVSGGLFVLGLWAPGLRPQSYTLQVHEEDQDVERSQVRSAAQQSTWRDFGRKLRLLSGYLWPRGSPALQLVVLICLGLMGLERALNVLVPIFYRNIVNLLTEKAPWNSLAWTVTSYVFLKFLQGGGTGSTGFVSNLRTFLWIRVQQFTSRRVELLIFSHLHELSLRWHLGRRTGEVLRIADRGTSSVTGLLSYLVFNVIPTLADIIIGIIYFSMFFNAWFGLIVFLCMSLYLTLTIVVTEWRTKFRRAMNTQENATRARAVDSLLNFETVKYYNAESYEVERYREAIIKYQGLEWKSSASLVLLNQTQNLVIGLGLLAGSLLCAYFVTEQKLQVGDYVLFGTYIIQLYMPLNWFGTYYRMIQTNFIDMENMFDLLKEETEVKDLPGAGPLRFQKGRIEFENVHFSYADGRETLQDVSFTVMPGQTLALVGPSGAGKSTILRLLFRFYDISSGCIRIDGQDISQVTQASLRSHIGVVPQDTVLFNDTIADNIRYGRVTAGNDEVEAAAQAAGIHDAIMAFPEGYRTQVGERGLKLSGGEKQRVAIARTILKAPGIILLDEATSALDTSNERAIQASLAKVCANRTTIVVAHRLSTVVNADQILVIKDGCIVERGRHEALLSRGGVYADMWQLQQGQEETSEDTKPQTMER
# [16] = promoters of myeloid differentiation in arrested cells, primary screen, cell-based, GFP/MAC1 double positive, flow cytometry, validation set (AID 588685;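 active = differentiation response of at least 50%, scaled between solvent and reference control, from cells with both markers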;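 note: compound exposure lasts four days before antibody staining and flow analysis; 0% = DMSO wells and 100% = 5 µM fulvestrant positive control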); settings: ER-HoxA9 marrow cells, stronger effect = higher value, normalized: vehicle 0, fulvestrant 100
SMILES,percent of DMSO control GFP [1],GFP response vs DMSO [2],percent response of DMSO control [3],GFP response vs DMSO [4],"GFP response, % of DMSO [5]",double positive events [6] [%],vesicle binding response [6],inhibition [7],superoxide response (% of plate) [8],aptamer binding inhibition [9],response [10],inhibition [11],response [12],binding (% of control) [13],efflux inhibition (fraction of control) [14],inhibition [15],differentiation response [16]
O=C(Nc1ccc(N2CCOCC2)cc1)c1ccc(-c2ccccc2[N+](=O)[O-])o1,102% (inactive),102% (inactive),106% (inactive),96.5% (inactive),98.8% (inactive),68.5,132% (inactive),3.98% (inactive),99.9% (inactive),5% (inactive),8.71% (inactive),-4.06% (inactive),1.65% (inactive),97.9% (inactive),0.07 (inactive),6% (inactive),-1.88% (inactive)
Cc1ccc(S(=O)(=O)Oc2ccccc2/C=N/N=C(N)N)cc1,102% (inactive),103% (inactive),104% (inactive),93.7% (inactive),103% (inactive),68.2,172% (inactive),12.6% (inactive),97.8% (inactive),1% (inactive),7.63% (inactive),6.93% (inactive),-0.49% (inactive),103% (inactive),0.01 (inactive),7% (inactive),-2.64% (inactive)
COCCCN1C(=O)/C(=C\c2cccs2)C(C(=O)OC)=C1C,99.9% (inactive),106% (inactive),92.9% (inactive),120% (inactive),99.4% (inactive),57.8,4220% (inactive),6.4% (inactive),113% (inactive),2% (inactive),-6.32% (inactive),-12% (inactive),10.8% (inactive),102% (inactive),-0.06 (inactive),5% (inactive),-20% (inactive)
CCOC(=O)C1=C(C)NC(C)=C(C(=O)OC)C1c1cccc(Cl)c1Cl (stereo not drawn),88.4% (inactive),125% (inactive),104% (inactive),79.2% (inactive),80.3% (inactive),65.9,193% (inactive),5.49% (inactive),121% (inactive),6% (inactive),-8.07% (inactive),-0.86% (inactive),-0.17% (inactive),106% (inactive),-0.28 (inactive),9% (inactive),0% (inactive)
CC(C)CN1CCN(Cc2ccc3ncccc3c2)CC1CCO (stereo not drawn),103% (inactive),96.2% (inactive),118% (inactive),84.8% (inactive),103% (inactive),62,290% (inactive),4.73% (inactive),95% (inactive),-1% (inactive),-8.31% (inactive),-6.16% (inactive),1.7% (inactive),103% (inactive),0.24 (inactive),-9% (inactive),6.11% (inactive)
Fc1ccc(C(c2ccc(F)cc2)N2CCN(C/C=C/c3ccccc3)CC2)cc1,94.6% (inactive),131% (inactive),104% (inactive),80.9% (inactive),97% (inactive),56.3,215% (inactive),-1.3% (inactive),108% (inactive),4% (inactive),6.79% (inactive),2.83% (inactive),-0.13% (inactive),110% (inactive),-0.02 (inactive),1% (inactive),4.09% (inactive)
CC(=O)Nc1ccc2[nH]c(C)c(CC=C(Cl)Cl)c(=O)c2c1,105% (inactive),113% (inactive),93.9% (inactive),87.3% (inactive),94.8% (inactive),61.1,146% (inactive),12.6% (inactive),110% (inactive),4% (inactive),5.01% (inactive),-17.8% (inactive),0.46% (inactive),97.9% (inactive),0.14 (inactive),11% (inactive),-5.68% (inactive)
Cc1nnc(SCC2=C(C(=O)O)N3C(=O)[C@@H](NC(=O)Cn4cnnn4)[C@H]3SC2)s1,100% (inactive),104% (inactive),100% (inactive),114% (inactive),112% (inactive),61.6,282% (inactive),15.9% (inactive),98.1% (inactive),-1% (inactive),-26.4% (inactive),6.15% (inactive),-5.74% (inactive),93.4% (inactive),-0.13 (inactive),1% (inactive),-7.94% (inactive)
Cc1ccc(S(=O)(=O)NC(=O)Nc2cc(C)ccc2F)cc1,102% (inactive),105% (inactive),93.1% (inactive),82.2% (inactive),96.5% (inactive),62.3,1090% (inactive),2.66% (inactive),110% (inactive),2% (inactive),-5.23% (inactive),56.9% (active),-3.86% (inactive),92.9% (inactive),0.64 (active),-2% (inactive),34.5% (inactive)
